CYP2C9 inhib = blocks human cytochrome P450 2C9. hit rate 20% among 96,000. P11712. inhibition, % at 5 µM. CYP2C9 Supersomes, luciferin-H conversion, luminescence;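 active = blocking of liver enzyme CYP2C9 beyond about 50% at 5 µM, limit read from the data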
CYP2C9 act = CYP2C9 (human) activation | hit rate 1.4% among 96,000 | recombinant CYP2C9, luciferin-H conversion, luminescence; active compounds read high; factor 1 = untreated enzyme, 0 = blocked | activation factor at 5 µM;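 active = activation factor of 2 or more for CYP2C9 at a 5 µM dose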;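 note: 0 = sulfaphenazole-blocked wells and 1 = vehicle-only wells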
sEH act = increases human soluble epoxide hydrolase activity | P34913 | purified human sEH enzymatic activity, activator screen | activation, % at 2 µM | hit rate 0.04% among 91,000 | AID 717; in the data active = activation above about 37%
CYP2C19 inhib = blocks human cytochrome P450 2C19; P33261; CYP2C19 Supersomes, luciferin-H EGE luminescence, 30 min; inhibition, % at 5 µM; hit rate 21% among 96,000;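 active = CYP2C19 inhibition above a set limit at 5 µM in the primary screen, cut at about 50% in these data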;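 note: plate controls were negative control wells for no effect and 2.5 mM tranylcypromine positive control for full effect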
Target sequence (P33261 whole entry, looked up): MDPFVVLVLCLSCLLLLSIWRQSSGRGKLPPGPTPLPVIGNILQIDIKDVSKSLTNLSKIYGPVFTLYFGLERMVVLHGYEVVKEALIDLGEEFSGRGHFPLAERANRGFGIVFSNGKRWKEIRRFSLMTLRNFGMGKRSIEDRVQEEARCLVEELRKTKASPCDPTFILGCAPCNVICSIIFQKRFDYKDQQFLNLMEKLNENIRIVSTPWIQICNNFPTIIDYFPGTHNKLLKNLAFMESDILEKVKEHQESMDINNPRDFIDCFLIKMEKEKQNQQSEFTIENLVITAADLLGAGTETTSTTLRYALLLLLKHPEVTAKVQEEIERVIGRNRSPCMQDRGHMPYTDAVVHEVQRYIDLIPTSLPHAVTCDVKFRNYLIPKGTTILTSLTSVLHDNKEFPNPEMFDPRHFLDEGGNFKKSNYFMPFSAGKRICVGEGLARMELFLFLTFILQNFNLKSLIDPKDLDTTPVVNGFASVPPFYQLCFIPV
sEH inh = blocks human soluble epoxide hydrolase activity; inhibition, % at 2 µM; recombinant human sEH enzymatic activity assay; hit rate 0.34% among 91,000; P34913; in the data active = inhibition above about 80%
CYP2C19 act = cytochrome P450 2C19 (human) activation; recombinant CYP2C19, luciferin-H EGE luminescence; active compounds read high; 0 = fully inhibited enzyme, 1 = untreated enzyme; activation factor at 5 µM; 96,000 tested, under 10 active;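 active = activation factor of at least 2 at 5 µM in the primary screen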;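 note: 0 = wells with 2.5 mM tranylcypromine and 1 = vehicle-only wells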
* marks the source's active call; other numbers are inactive results; / = not tested or not shown. Only some compounds are listed: those with a hit (about 27% of all), similar ones and a draw of the others.

SMILES	CYP2C9 inhib	CYP2C9 act	sEH act	CYP2C19 inhib	sEH inh	CYP2C19 act
CCCCNC(=O)CC1SC(=NCC)N(CC)C1=O (configuration not stated)	-74	1.7	-4	37	2	0.6
COc1cc(C(c2sc3nc(C)nn3c2O)N2CCc3ccccc3C2)cc(OC)c1OC (configuration not stated)	33	0.7	/	84*	/	0.2
COCCOC(=O)c1c(C)oc2ccc(O)c(CN3CCC(C)CC3)c12	15	0.8	/	51*	/	0.5
CCOc1cc(CNC(=O)CN2C(=O)c3ccccc3S2(=O)=O)ccc1OC	19	0.8	/	6	/	0.9
Cc1sc2nc(C)n(/N=C/c3ccccc3)c(=O)c2c1C	-3	1	38*	77*	-42	0.2
O=C(CCN1Cc2ccccc2C1)c1ccc2c(c1)OCCO2	52*	0.5	14	48	-16	0.5
COc1ccc(S(=O)(=O)NCCSCc2ccco2)cc1OC	-124	2.2*	-3	60*	6	0.4
O=C(CN1C(=O)CSC1=O)Nc1ccc(F)c(F)c1F	11	0.9	4	10	-3	0.9
COc1ccc(CNC(=O)C2CCCN2S(=O)(=O)c2ccc(S(=O)(=O)N(C)C)cc2)cc1 (configuration not stated)	30	0.7	/	9	/	0.9
CN1CCCC(OC(=O)CCCC(=O)OC2CCCN(C)C2)C1 (configuration not stated)	20	0.8	-16	13	13	0.9
CCC(C)(C)c1ccc(OCCN2C(=O)NC(C)(C)C2=O)cc1	76*	0.2	0	89*	2	0.1
O=C(Nc1cccnc1)c1ccc(Oc2ccccc2)cc1	89*	0.1	-3	36	1	0.6
O=C(CSc1nnc(COc2cccc3cccnc23)o1)N1CCN(C(=O)c2ccco2)CC1	/	/	-9	/	12	/
O=C(c1ccco1)N1CCC(c2nc(-c3ccc(F)cc3)no2)CC1	16	0.8	7	18	-5	0.8
Cc1nnc(SCCn2c(Br)nc3c2c(=O)n(C)c(=O)n3C)s1	8	0.9	-3	80*	2	0.2
CC(=O)Nc1ccc(SC(C)C(=O)NC(N)=O)cc1 (configuration not stated)	18	0.8	4	-16	-1	1.2
CCC(C)N1C(=O)CCC1C(=O)O (configuration not stated)	-7	1.1	3	-18	-6	1.2
Cc1cc(C)n(S(=O)(=O)c2ccc3ccccc3c2)n1	-133	2.3*	-4	61*	6	0.4
CSc1ccccc1NC(=O)C1CCCO1 (configuration not stated)	-29	1.3	/	-10	/	1.1
CC(Oc1cccc(Cl)c1)C(=O)Nc1cc(=O)n(C)c(=O)n1C (configuration not stated)	15	0.8	5	34	-5	0.7
CN(C(=O)COc1cc(=O)n(C)c2ccccc12)c1ccc(Br)cc1	67*	0.3	-1	8	0	0.9
CCN(CC)CCCNc1oc(-c2ccc(OC)c(OC)c2)nc1C#N	-7	1.1	-2	9	5	0.9
Cc1cccc(C)c1NC(=O)c1ccc(-n2cncn2)nc1	66*	0.3	-18	93*	19	0.1
Cc1ccc(CN2CCNC(=O)C2CC(=O)O)o1 (configuration not stated)	-11	1.1	0	-9	-2	1.1
O=c1[nH]c2cc3c(cc2cc1CN(Cc1ccccc1)Cc1nnnn1Cc1ccco1)OCCO3	4	1	-12	2	10	1
SMILES	CYP2C9 inhib	CYP2C9 act	sEH act	CYP2C19 inhib	sEH inh	CYP2C19 act
N#CC1=C2SCN(Cc3ccco3)CN2C(=O)CC1c1ccc(Cl)cc1 (configuration not stated)	70*	0.3	-10	61*	12	0.4
CN(c1ccc(C(=O)Nc2nccs2)cc1)S(=O)(=O)c1ccccc1	51*	0.5	-10	73*	13	0.3
CCOC(=O)COc1ccc2c(c1)C(=O)CC1(CCN(C(C)=O)CC1)O2	-1	1	-10	-7	9	1.1
Cc1ccc(N2CC(C(=O)Nc3nnc(C(C)C)s3)CC2=O)cc1 (configuration not stated)	58*	0.4	24	2	-21	1
CCOC(=O)N1CCN(C(=O)CN(Cc2ccccc2)S(=O)(=O)c2ccc(OC)c(C)c2)CC1	27	0.7	8	64*	-8	0.4
Cc1cc(C(=O)CSc2nnc3c(Cl)cc(Cl)cn23)c(C)n1C	3	1	0	20	3	0.8
CC1(C)CC2(CCO1)OC(=O)CC2C(=O)NCc1ccccc1 (configuration not stated)	-4	1	-4	9	4	0.9
CC(C)(C)NC(=O)C(c1ccccn1)N(C(=O)c1ccc2c(c1)OCCO2)C1CCCC1 (configuration not stated)	27	0.7	-4	11	4	0.9
CSCC[C@H](NC(=O)OC(C)(C)C)c1nnc(SCC(=O)N(C)C)o1	-8	1.1	12	3	-14	1
Cc1cc2c(c(=O)o1)C(Cc1ccccc1)C(C#N)=C(N)O2 (configuration not stated)	63*	0.4	-3	86*	4	0.1
COCCn1c(SCC(=O)NC(=O)NC(C)C)nc2ccccc21	30	0.7	2	46	-1	0.5
O=S(=O)(Nc1ccc(-c2csc(-c3ccccc3)n2)cc1)c1ccc(F)cc1	97*	0	3	8	-4	0.9
CC(Oc1ccc(Cl)cc1Cl)C(=O)Nc1ccc(S(=O)(=O)Nc2cnc3ccccc3n2)cc1 (configuration not stated)	100*	0	-8	14	11	0.9
Cc1ccc2cccc(OC(=O)c3ccc4c(c3)OCCO4)c2n1	-9	1.1	10	6	-9	0.9
Nc1nc(SCC(=O)NC2CCCCCC2)[nH]c(=O)c1-c1ccccc1	-24	1.2	-33	2	34	1
O=C(CC(NS(=O)(=O)c1ccc(Cl)cc1)c1ccco1)N1CCc2ccccc21 (configuration not stated)	-2	1	9	12	-12	0.9
Cc1c(C(=O)N2CCCCC2)sc(N)c1C#N	18	0.8	/	19	/	0.8
COc1ccc(-c2cc(-c3cccs3)c(C#N)c(SCC(=O)NCc3ccco3)n2)cc1	85*	0.2	/	48	/	0.5
O=C(NCCCN1CCOCC1)c1cc(-c2cccs2)on1	-2	1	/	-2	/	1
CC(=O)Nc1cccc(C(=O)NC(C)c2ccc(S(N)(=O)=O)cc2)c1 (configuration not stated)	7	0.9	0	-6	-1	1.1
Clc1ccc2c(NCc3ccccn3)ncnc2c1	48	0.5	-7	62*	5	0.4
